Results: ChEMBL document CHEMBL3988442, “University of Dundee, Small-Polar-MMV Screening Library” (2021)
For part of these data: Entries with a potency or affinity are not part of this list.

Experiments:
[1] = target: T1, Methionyl-tRNA synthetase, putative (Leishmania donovani (strain BPK282A1)) (UniProt E9BF75); assay: Leishmania donovani Methionine tRNA synthetase (LdMetRS):v7. Dose response assay; format: functional; design: conc 80 nM, time 150 minutes
T1 sequence (whole entry): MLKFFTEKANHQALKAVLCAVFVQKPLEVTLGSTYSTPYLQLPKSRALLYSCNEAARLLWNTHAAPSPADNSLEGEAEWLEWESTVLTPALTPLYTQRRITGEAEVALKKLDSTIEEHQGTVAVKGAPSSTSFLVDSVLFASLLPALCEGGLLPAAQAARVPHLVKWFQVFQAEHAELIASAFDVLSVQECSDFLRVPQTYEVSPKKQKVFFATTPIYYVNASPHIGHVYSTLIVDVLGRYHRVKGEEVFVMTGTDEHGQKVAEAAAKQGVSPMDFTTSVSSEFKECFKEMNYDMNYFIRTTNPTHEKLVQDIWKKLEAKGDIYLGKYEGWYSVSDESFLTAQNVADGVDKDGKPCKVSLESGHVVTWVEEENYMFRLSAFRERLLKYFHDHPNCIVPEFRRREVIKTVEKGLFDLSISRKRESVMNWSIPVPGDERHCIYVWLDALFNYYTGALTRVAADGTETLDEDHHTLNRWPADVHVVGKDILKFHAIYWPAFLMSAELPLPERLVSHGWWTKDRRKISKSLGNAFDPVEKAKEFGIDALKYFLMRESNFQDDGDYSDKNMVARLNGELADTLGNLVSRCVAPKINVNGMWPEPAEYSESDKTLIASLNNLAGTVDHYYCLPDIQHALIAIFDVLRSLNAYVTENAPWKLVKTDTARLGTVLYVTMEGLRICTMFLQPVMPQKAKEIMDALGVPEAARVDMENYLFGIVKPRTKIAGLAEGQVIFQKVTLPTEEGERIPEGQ

[2] = target: Protein translocase subunit SecA (Escherichia coli (strain K12)) (UniProt P10408); assay: Assay to Identify E. coli SecA ATPase Inhibitors; format: functional; design: scale not given: direction of the effect not stated beside the values; details: 30 µM
Chain of Protein translocase subunit SecA (Escherichia coli (strain K12)) (P10408 whole entry): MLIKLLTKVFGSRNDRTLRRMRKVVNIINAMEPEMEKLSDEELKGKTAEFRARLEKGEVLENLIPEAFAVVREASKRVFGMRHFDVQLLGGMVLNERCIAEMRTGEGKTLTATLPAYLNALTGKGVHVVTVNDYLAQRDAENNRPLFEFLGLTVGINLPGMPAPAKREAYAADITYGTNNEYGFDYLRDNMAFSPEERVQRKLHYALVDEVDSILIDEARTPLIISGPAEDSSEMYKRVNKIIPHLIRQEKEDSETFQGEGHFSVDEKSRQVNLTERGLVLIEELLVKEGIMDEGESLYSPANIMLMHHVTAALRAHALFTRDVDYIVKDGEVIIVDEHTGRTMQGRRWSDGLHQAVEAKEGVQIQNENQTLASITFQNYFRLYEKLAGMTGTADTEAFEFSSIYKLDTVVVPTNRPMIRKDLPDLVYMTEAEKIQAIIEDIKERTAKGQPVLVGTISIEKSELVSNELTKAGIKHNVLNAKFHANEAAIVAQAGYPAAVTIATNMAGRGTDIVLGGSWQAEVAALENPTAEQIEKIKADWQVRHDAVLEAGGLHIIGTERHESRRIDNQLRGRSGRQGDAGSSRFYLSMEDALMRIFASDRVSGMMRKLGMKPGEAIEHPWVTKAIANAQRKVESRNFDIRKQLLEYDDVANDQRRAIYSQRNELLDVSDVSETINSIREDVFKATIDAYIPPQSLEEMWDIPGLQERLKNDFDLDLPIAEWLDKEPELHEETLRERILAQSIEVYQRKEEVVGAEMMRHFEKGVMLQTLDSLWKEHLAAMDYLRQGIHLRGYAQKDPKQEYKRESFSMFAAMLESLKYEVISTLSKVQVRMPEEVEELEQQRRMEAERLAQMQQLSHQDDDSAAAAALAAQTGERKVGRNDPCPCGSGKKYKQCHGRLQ

[3] = target: T2, Ubiquitin-activating enzyme e1, putative (Leishmania donovani (strain BPK282A1)) (UniProt E9BSI1); assay: Leishmania donovani Ubiquitin Activating Enzyme (LdE1); format: functional; design: scale not given: direction of the effect not stated beside the values; details: 30 µM
T2 sequence (whole entry): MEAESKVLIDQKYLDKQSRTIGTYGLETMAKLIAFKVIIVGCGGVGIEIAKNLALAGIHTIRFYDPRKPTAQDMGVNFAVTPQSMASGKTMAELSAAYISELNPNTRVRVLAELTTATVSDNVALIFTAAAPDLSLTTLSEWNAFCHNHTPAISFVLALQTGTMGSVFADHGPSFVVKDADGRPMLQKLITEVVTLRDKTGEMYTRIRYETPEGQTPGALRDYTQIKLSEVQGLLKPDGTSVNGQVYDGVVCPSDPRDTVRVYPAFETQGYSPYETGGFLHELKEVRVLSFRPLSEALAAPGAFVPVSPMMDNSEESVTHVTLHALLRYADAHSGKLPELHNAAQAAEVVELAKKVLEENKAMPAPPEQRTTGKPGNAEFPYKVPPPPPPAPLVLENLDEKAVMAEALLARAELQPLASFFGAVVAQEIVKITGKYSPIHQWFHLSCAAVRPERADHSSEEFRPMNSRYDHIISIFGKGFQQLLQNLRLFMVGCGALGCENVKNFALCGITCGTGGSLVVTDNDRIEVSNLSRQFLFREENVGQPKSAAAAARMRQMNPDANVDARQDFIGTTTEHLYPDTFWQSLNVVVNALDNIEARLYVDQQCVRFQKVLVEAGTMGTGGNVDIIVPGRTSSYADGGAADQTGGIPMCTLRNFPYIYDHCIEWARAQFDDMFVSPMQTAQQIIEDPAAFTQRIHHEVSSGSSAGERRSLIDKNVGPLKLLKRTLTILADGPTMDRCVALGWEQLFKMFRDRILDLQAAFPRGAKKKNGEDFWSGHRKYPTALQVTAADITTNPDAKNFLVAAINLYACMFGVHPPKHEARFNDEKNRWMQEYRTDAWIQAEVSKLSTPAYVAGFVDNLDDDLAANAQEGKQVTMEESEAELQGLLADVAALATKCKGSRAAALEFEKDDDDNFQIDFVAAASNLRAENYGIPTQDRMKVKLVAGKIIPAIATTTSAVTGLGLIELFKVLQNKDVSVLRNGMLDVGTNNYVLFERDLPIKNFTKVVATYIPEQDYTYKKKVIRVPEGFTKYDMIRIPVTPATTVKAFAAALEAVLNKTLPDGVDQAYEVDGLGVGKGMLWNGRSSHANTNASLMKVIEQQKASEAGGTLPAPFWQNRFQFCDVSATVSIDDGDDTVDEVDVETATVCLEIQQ

[4] = target: T3, Aspartate--tRNA(Asp/Asn) ligase (Mycobacterium tuberculosis (strain ATCC 25618 / H37Rv)) (UniProt P9WFW3); assay: Assay for Asp RNA synthetase-1 from Mycobacterium tuberculosis; format: functional; design: scale not given: direction of the effect not stated beside the values; details: 30 µM; also: in the data most compounds retested in dose-response had high values
T3 sequence (whole entry): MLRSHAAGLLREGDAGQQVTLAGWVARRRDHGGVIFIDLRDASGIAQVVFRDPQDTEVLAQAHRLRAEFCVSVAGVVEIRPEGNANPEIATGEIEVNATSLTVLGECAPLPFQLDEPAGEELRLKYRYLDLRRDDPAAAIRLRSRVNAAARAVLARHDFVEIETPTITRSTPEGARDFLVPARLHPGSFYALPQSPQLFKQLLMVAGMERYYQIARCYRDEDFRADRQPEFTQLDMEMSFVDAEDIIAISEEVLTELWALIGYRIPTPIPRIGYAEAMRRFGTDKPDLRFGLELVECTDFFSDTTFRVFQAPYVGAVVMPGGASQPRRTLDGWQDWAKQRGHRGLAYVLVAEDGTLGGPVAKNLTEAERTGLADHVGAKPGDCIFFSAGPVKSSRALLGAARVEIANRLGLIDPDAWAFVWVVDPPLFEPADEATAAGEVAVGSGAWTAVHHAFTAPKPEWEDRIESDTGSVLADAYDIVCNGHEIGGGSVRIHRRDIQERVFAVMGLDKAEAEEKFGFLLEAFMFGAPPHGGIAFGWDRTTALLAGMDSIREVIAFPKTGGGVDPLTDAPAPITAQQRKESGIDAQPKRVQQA

[5] = target: AMP-activated protein kinase, AMPK (Homo sapiens) (UniProt P54646+O43741+P54619+Q9UGJ0+Q9Y478+Q13131+Q9UGI9); assay: AMP-dependent Kinase enzyme assay. An in vitro enzyme assay that detects ADP turnover that is directly proportional to AMPK activity. This uses naive AMPK that is activated during the assay with MK-8722; format: functional; design: scale not given: direction of the effect not stated beside the values; details: 30 µM
[6] = target: Sialic acid-binding Ig-like lectin 9 (Homo sapiens) (UniProt Q9Y336); assay: Hs-Siglec9 ALPHAscreen SOP 20170721; design: scale not given: direction of the effect not stated beside the values; details: 10 µM
Chain of Sialic acid-binding Ig-like lectin 9 (Homo sapiens) (Q9Y336 whole entry): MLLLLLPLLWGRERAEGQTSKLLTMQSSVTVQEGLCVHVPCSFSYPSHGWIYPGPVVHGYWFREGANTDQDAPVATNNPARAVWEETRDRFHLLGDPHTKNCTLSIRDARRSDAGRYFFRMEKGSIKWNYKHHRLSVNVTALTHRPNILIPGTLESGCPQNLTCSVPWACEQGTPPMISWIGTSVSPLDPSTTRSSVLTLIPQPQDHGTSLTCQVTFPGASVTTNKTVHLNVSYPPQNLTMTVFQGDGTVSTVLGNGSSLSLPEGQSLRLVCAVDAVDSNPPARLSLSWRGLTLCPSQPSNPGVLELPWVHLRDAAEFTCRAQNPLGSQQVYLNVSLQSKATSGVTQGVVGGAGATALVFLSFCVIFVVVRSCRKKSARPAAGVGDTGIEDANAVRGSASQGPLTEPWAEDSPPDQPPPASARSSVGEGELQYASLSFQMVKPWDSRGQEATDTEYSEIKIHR

Trypanosoma cruzi = assay: Trypanosoma cruzi phosphomannomutase and mannose-1-phosphate guanylyltransferase assay; format: functional; design: scale not given: direction of the effect not stated beside the values; details: 10 µM
[7] = target: T4, Arginase-2, mitochondrial (Homo sapiens) (UniProt P78540); assay: in vitro enzyme assay to detect the production of urea directly proportional to the activity of Arginase II; format: functional; design: scale not given: in the data most compounds retested in dose-response had high values; details: 33.3 µM
T4 sequence (whole entry): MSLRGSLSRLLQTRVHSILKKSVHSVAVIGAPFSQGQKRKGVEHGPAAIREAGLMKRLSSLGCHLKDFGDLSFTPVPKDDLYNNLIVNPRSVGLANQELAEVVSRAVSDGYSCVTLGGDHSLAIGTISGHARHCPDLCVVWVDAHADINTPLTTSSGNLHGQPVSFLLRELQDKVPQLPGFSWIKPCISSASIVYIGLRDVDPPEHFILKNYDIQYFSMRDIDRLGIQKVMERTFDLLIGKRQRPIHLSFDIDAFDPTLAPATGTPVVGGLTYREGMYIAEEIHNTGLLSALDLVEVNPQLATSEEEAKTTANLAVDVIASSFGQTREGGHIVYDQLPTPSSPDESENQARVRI

[8] = target: T5, Proteasome subunit beta (Trypanosoma cruzi) (UniProt O96673); assay: Trypanosoma cruzi proteasome chymotrypsin-like activity (TcProtChymo) assay.; format: functional; design: scale not given: in the data most compounds retested in dose-response had high values; details: 9.37 µM
T5 sequence (whole entry): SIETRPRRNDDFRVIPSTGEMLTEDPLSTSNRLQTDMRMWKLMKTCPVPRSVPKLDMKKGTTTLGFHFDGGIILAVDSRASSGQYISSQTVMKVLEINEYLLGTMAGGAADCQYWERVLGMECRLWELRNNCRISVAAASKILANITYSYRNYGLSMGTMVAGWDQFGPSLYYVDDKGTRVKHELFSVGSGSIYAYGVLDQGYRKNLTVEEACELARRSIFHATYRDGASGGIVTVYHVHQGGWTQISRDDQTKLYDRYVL

Homo sapiens = organism: Homo sapiens; assay: To identify inhibition of the IFN signalling (Jak-Stat) pathway via expression of an eGFP reporter gene under the control of an IFN-stimulated response element (ISRE) containing MxA promoter.; format: functional; design: scale not given: direction of the effect not stated beside the values; details: 30 µM
[9] = target: Shiga toxin 2 (Escherichia coli O157:H7) (UniProt P09385+P09386); assay: E. coli 0.157:H7 Shiga Toxin SOP - stx2 screening assay; format: functional; design: scale not given: direction of the effect not stated beside the values; details: 30 µM
[10] = target: T6, Tyrosyl-tRNA synthetase, putative (Trypanosoma cruzi (strain CL Brener)) (UniProt Q4DSP6); assay: Trypanosoma cruzi tyrosyl tRNA synthetase (TcYRS) _High Tyrosine SOP; format: functional; design: scale not given: in the data most compounds retested in dose-response had high values; details: 30 µM
T6 sequence (whole entry): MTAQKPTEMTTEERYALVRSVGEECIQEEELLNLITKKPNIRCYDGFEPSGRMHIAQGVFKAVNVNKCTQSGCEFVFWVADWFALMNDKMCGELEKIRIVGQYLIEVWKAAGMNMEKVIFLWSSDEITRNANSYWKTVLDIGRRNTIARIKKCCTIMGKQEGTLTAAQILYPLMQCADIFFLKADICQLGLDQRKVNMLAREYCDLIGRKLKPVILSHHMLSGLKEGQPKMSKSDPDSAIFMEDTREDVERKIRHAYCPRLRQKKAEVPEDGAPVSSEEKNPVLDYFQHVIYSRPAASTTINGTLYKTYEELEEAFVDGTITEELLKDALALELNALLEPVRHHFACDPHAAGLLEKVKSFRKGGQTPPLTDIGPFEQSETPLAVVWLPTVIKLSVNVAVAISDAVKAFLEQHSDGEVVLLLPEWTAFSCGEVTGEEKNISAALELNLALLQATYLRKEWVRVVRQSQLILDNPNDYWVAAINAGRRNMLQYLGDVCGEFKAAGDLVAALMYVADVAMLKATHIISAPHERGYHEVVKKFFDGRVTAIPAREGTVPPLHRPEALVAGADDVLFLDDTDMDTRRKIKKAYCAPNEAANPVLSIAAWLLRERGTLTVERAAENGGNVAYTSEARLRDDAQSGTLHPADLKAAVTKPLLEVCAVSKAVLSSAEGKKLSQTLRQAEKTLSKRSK

[11] = target: T6, Tyrosyl-tRNA synthetase, putative (Trypanosoma cruzi (strain CL Brener)); assay: Trypanosoma cruzi tyrosyl tRNA synthetase (TcYRS) SOP; format: functional; design: scale not given: direction of the effect not stated beside the values; details: 30 µM
[12] = target: Chromo domain-containing protein 1 (Saccharomyces cerevisiae (strain ATCC 204508 / S288c) (Baker's yeast)) (UniProt P32657); assay: ScCHD-1 Enzyme Inhibition Assay; format: functional; design: scale not given: in the data most compounds retested in dose-response had high values; details: 30 µM
Chain of Chromo domain-containing protein 1 (Saccharomyces cerevisiae (strain ATCC 204508 / S288c) (Baker's yeast)) (P32657 whole entry, the tested form may be a part): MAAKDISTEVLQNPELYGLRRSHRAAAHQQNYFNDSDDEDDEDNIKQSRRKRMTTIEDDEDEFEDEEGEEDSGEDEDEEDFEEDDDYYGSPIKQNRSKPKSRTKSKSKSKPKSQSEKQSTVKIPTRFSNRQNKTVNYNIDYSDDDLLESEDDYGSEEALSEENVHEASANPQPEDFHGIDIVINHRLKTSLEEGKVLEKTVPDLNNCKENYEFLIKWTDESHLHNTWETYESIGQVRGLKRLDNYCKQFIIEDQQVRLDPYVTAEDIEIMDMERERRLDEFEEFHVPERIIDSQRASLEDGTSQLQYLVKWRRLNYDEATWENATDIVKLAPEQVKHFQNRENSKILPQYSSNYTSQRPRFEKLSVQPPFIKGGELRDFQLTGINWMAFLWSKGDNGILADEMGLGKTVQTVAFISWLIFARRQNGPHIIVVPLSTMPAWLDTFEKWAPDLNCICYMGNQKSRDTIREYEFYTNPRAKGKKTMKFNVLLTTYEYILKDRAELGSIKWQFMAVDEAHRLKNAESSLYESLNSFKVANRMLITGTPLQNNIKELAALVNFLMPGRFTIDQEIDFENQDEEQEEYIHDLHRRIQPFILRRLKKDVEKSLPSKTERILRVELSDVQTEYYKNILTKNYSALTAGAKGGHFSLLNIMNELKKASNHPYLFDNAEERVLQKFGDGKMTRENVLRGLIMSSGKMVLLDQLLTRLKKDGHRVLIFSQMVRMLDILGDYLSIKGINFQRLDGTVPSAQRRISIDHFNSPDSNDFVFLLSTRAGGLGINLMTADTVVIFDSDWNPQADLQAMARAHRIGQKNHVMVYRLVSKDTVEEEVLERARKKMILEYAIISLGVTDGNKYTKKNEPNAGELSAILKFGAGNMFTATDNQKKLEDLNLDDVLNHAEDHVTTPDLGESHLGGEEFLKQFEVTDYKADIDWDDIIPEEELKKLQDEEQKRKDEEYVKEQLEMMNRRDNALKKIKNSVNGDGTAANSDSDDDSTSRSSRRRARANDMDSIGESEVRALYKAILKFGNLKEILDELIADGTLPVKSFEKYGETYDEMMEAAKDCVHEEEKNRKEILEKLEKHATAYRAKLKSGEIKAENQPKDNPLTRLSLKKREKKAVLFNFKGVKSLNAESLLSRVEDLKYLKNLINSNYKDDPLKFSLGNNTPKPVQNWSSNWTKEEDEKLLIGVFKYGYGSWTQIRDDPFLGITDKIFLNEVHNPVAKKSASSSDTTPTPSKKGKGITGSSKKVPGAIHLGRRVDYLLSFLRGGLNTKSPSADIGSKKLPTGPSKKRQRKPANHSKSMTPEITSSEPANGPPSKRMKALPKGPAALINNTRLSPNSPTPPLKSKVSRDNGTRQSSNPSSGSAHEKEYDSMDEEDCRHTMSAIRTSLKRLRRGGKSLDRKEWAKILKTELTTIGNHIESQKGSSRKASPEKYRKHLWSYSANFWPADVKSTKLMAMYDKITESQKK

For `Cc1nc(N2C[C@@H]3CCN(C)[C@@H]3C2)c2ccsc2n1`, which PXC50 ([1]; MAX_EFFECT 4.081632653) is on record?
The PXC50 was < 4.

What about the PXC50 ([1]; MAX_EFFECT 6.313131313) of the same compound?
The PXC50 was < 4.

With `COCCN1CCC2(CCCN(c3ncccn3)C2)C1` (stereo not given) as the compound, how does the Percent Effect [2] read?
The Percent Effect was -2.69%.

And the Percent Effect [3]?
Its Percent Effect is 2.67%.

What about the Percent Effect [4] of the same compound?
Its Percent Effect is -4.34%.

What about the Percent Effect [5] of the same compound?
Its Percent Effect is 10.4%.

What about the Percent Effect [6] of the same compound?
Its Percent Effect is 2.96%.

And the Percent Effect (Trypanosoma cruzi)?
The Percent Effect was -2.17%.

And the Percent Effect [7]?
The Percent Effect was 8.16%.

What about the Percent Effect [8] of the same compound?
Its Percent Effect is 4.32%.

And the Percent Effect (Homo sapiens)?
Its Percent Effect is -7.02%.

And the Percent Effect [9]?
The Percent Effect was -6.31%.

What about the Percent Effect [10] of the same compound?
The Percent Effect was -1.06%.

And the Percent Effect [11]?
Its Percent Effect is -3.85%.

What about the Percent Effect [12] of the same compound?
Its Percent Effect is -4.53%.

Which Percent Effect [2] does the source give for `Cc1noc(C)c1CN1CCOC2(CCCN(c3nccs3)C2)C1` (stereo not given) here?
Its Percent Effect is -8.9%.

What about the Percent Effect [3] of the same compound?
Its Percent Effect is 8%.

And the Percent Effect [4]?
The Percent Effect was 7.92%.

And the Percent Effect [5]?
The Percent Effect was 26.5%.

And the Percent Effect [6]?
The Percent Effect was 1.44%.

What about the Percent Effect (Trypanosoma cruzi) of the same compound?
Its Percent Effect is -6.18%.

And the Percent Effect [7]?
The Percent Effect was -56.1%.

What about the Percent Effect [8] of the same compound?
The Percent Effect was 2.91%.

And the Percent Effect (Homo sapiens)?
Its Percent Effect is 21.7%.

What about the Percent Effect [9] of the same compound?
The Percent Effect was -14.3%.

What about the Percent Effect [10] of the same compound?
The Percent Effect was -7.29%.

What about the Percent Effect [11] of the same compound?
The Percent Effect was -30%.

And the Percent Effect [12]?
The Percent Effect was -4.72%.

Which PXC50 ([1]; MAX_EFFECT 6.355140187) does the source give for `OCCN1CCC(F)(F)C2(CCN(c3cccnc3)C2)C1` (stereo not given) here?
Its PXC50 is < 4.

And the PXC50 ([1]; MAX_EFFECT 7.256235828)?
Its PXC50 is < 4.
